The labels stand for the following.
B1: 60 (nucleosome)
DNA 1: ATCCTGGAGAATCCCGGTGCCGAGGCCGCTCAATTGGTCGTAGACAGCTCTAGCACCGCTTATCAAGGCCAACGCGCTGTCCCCCGCGTTTTAACCGCCAAGGGGATTACTCCCTAGTCTCCAGGCACGTGTCAGATATATACATCCTGTGAT
DNA 2: ATCACAGGATGTATATATCTGACACGTGCCTGGAGACTAGGGAGTAATCCCCTTGGCGGTTAAAACGCGGGGGACAGCGCGTTGGCCTTGATAAGCGGTGCTAGAGCTGTCTACGACCAATTGAGCGGCCTCGGCACCGGGATTCTCCAGGAT
modifications: reconstituted with mouse histones H2A, H2B, H3.3 and H4
B2: 53 (nucleosome)
DNA 1: ATCCTGGAGAATCCCGGTGCCGAGGCCGCTCAATTGGTCGTAGACAGCTCTAGCATCAAGGCCACGCACGTACGCGCTGTCCCCCGCGTTTTAACCGCCAAGGGGATTACTCCCTAGTCTCCAGGCACGTGTCAGATATATACATCCTGTGAT
DNA 2: ATCACAGGATGTATATATCTGACACGTGCCTGGAGACTAGGGAGTAATCCCCTTGGCGGTTAAAACGCGGGGGACAGCGCGTACGTGCGTGGCCTTGATGCTAGAGCTGTCTACGACCAATTGAGCGGCCTCGGCACCGGGATTCTCCAGGAT
modifications: reconstituted with mouse histones H2A, H2B, H3.3 and H4
B3: 57 (nucleosome)
DNA 1: B1 DNA 1 with T61C, T63A, C64G, A65G, A66C, G67C, G68A, C70G, A71T
DNA 2: B1 DNA 2 with T83A, G84C, C86T, C87G, T88G, T89C, G90C, A91T, A93G
modifications: reconstituted with mouse histones H2A, H2B, H3.3 and H4
B4: 54 (nucleosome)
DNA 1: B2 DNA 1 with T56C, C57T, A58C, G60A, C62G, A64C, C65A
DNA 2: B2 DNA 2 with G89T, T90G, G92C, C94T, T96G, G97A, A98G
modifications: reconstituted with mouse histones H2A, H2B, H3.3 and H4
B5: 56 (nucleosome)
DNA 1: B2 DNA 1 with T56C, A58G, A59T, G60C, G61A, C62A, C63G, A64G, G66C, C67A
DNA 2: B2 DNA 2 with G87T, C88G, T90C, G91C, G92T, C93T, C94G, T95A, T96C, A98G
modifications: reconstituted with mouse histones H2A, H2B, H3.3 and H4
B6: 55 (nucleosome)
DNA 1: B2 DNA 1 with T56C, A58T, A59C, G60A, G61A, C62G, C63G, A64C, G66A
DNA 2: B2 DNA 2 with C88T, T90G, G91C, G92C, C93T, C94T, T95G, T96A, A98G
modifications: reconstituted with mouse histones H2A, H2B, H3.3 and H4
B7: 58 (nucleosome)
DNA 1: B2 DNA 1 with T56C, A58G, A59C, G60T, G61T, C63A, C65G, A68C, C69A
DNA 2: B2 DNA 2 with G85T, T86G, G89C, G91T, C93A, C94A, T95G, T96C, A98G
modifications: reconstituted with mouse histones H2A, H2B, H3.3 and H4
B8: 59 (nucleosome)
DNA 1: B1 DNA 1 with A62T, T63C, C64A, A66G, G68C, C70A, A71T
DNA 2: B1 DNA 2 with T83A, G84T, C86G, T88C, G90T, A91G, T92A
modifications: reconstituted with mouse histones H2A, H2B, H3.3 and H4

Residue numbers refer to the chain shown, from its start. Names may count otherwise.

One experiment addresses NR5A2 wild type;histone octamer (Homo sapiens;, UniProt O00482;C0HKE1;Q6ZWY9;P84244;P62806 1-541;2-130;2-126;2-136;2-103, |). Description: SeEN-seq (EMSA of nucleosome library followed by sequencing); 0.8 uM human NR5A2; 20 mM Tris-HCl pH 7.5, 120 mM NaCl, 1 mM MgCl2, 10 uM ZnCl2, 1 mM DTT, 100 ug/ml BSA, room temperature, 30 min; 0.1 uM nucleosome library; high values mean tight binding. In general terms: In EMSA bound probe runs differently from free probe, usually more slowly.
In the case of B1, the binding signal was 0.819 log2 enrichment (bound/unbound, relative to Widom 601).
With B2, the binding signal was 1.03 log2 enrichment (bound/unbound, relative to Widom 601).
Consider B3, for which the binding signal was 0.552 log2 enrichment (bound/unbound, relative to Widom 601).
Still for that read-out and setting: for B4 the value was 0.993 log2 enrichment (bound/unbound, relative to Widom 601).
On the same count and under the same terms, the figure for B5 is 0.684 log2 enrichment (bound/unbound, relative to Widom 601); for B6 it is 1.2 log2 enrichment (bound/unbound, relative to Widom 601).
On the same count and under the same terms, the figure for B7 is 0.651 log2 enrichment (bound/unbound, relative to Widom 601); for B8 it is 0.92 log2 enrichment (bound/unbound, relative to Widom 601).

The next experiment concerns the target mouse Nr5a2 wild type;histone octamer (Mus musculus;, UniProt P45448;C0HKE1;Q6ZWY9;P84244;P62806 1-560;2-130;2-126;2-136;2-103, |). Description: SeEN-seq (EMSA of nucleosome library followed by sequencing); 1.2 uM mouse Nr5a2; 20 mM Tris-HCl pH 7.5, 120 mM NaCl, 1 mM MgCl2, 10 uM ZnCl2, 1 mM DTT, 100 ug/ml BSA, room temperature, 30 min; 0.1 uM nucleosome library; high values mean tight binding.
Regarding B1, the binding signal is 0.573 log2 enrichment (bound/unbound, relative to Widom 601).
Consider B2, for which the binding signal was 1.17 log2 enrichment (bound/unbound, relative to Widom 601).
Still for that read-out and setting: for B3 the value was 0.504 log2 enrichment (bound/unbound, relative to Widom 601); for B4, 1 log2 enrichment (bound/unbound, relative to Widom 601).
For B5, the binding signal was 0.45 log2 enrichment (bound/unbound, relative to Widom 601).
Same read-out and setting: for B6 the value was 0.957 log2 enrichment (bound/unbound, relative to Widom 601).
Same read-out and setting: for B7 the value was 0.747 log2 enrichment (bound/unbound, relative to Widom 601); for B8, 0.823 log2 enrichment (bound/unbound, relative to Widom 601).

The values are drawn from paper PMC11102866, “Nucleosome-bound NR5A2 structure reveals pioneer factor mechanism by DNA minor groove anchor competition”.
